The text below walks through data of PubChem BioAssay (NCI).

About 83,000 compounds went through this panel and 20% of them were active in at least one assay; those are over-represented in the sample as a whole.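 Assay: single dose, 48 h. Readout: percent growth (0 = no net growth; negative = cell death). Active: <10.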 Unmarked numbers belong to inactive results. Calls of active or inactive are those of the source.

Experiment in all cases: NCI-60 one-dose screen, 48 h (100 = growth as untreated, 0 = no growth, -100 = all killed)
Conditions in all cases: 10 µM unless noted

In assay [1] the test system is HCT-15 colon.
The test system of assay [2] is HT29 colon.
The subject of assay [3] is SNB-75 CNS.
For assay [4], the system named is SNB-19 CNS.
Assay [5] has as its system PC-3 prostate.
The test system of assay [6] is SK-MEL-5 melanoma.
In assay [7] the test system is UACC-62 melanoma.
Assay [8] relates to LOX IMVI melanoma.
Assay [9] concerns SK-MEL-28 melanoma.
The test system of assay [10] is U251 CNS.

`C/C(=N\NC(=O)c1ccncc1)c1ccc(N)cc1`: the growth in [1] is 103%; in assay [2] it was 97.2%; in assay [3], 88.8%; in assay [4] it was 94.6%; in assay [5], 85.8%; in assay [6], 98.8%. For the same compound, the growth is 93.6% in assay [7], 98% in assay [8] and 106% in assay [9].
With `S=C(Nc1ccccc1)c1ccccn1`, the growth in assay [1] is 96.8%; in assay [2], 86.4%; in assay [3], 97.3%; in [4], 97.5%; in [5] it was 92.2%; in [6], 102%. For the same compound, the values for the growth in assay [7], in [8] and in [9] were 90.3%, 85.9% and 104%, respectively.
Take `CC(=O)Oc1c2c(nc3c1c1ccccc1n3Cc1ccccc1)-c1ccccc1C2`: the growth in [1] is 84.9%; in [2], 75.4%; in [3], 75.7%; in assay [4] it was 96.7%; in [5] it was 71.8%; in assay [6] it was 83.7%. Moreover, the growth was 70.2% in [7], 88.1% in [8] and 100% in assay [9].
Regarding `O=c1[nH]nc(-c2ccc(Br)cc2)c2sc(NC(=S)Nc3ccc(Cl)cc3)nc12`, the growth is 103% in assay [1]; 94.1% in assay [2]; 95.7% in assay [3]; 103% in assay [4]; 96.6% in [5]; 99% in assay [6]. Further, the growth in [7] was 89.5%; in assay [8], 84.7%; in [9], 109%.
As for `COC(=O)c1nc(-c2ccccc2)oc1S(=O)(=O)n1nc(-c2ccccc2)cc1N`, the growth was 63.6% in assay [1]; 43.1% in assay [2]; 93.4% in assay [3]; 101% in [4]; 102% in [5]; 94.7% in assay [6]. Moreover, the growth in assay [7] was 95.2%; in assay [8], 72.3%; in [9] it was 89.6%.
On to `COc1cc(/C=C/CO)cc(OC)c1O[C@@H]1O[C@H](CO)[C@@H](O)[C@H](O)[C@H]1O`, for which the growth in assay [1] is 101%; in assay [2] it was 100%; in [3], 94.9%; in [4], 97.2%; in assay [5] it was 95.1%; in assay [6] it was 98.9%. Also, the growth was 100% in assay [7], 96.1% in assay [8] and 105% in assay [9].
On to `O=C(/C(=C/c1ccc([N+](=O)[O-])cc1)SCc1ccc(Cl)cc1)c1ccc(F)cc1`, for which the growth in [1] was -16.5% (active); in assay [2] it was -2.26% (active); in assay [3], 82.3%; in [4] it was 35.6%; in assay [5], 41.4%; in [6], 69.9%. Besides, the growth in assay [7] was 33.8%; in assay [8], -18.3% (active); in assay [9], 95.8%.
Turning to `COc1ccc2cc(/C=C3\N=C(c4cc(OC)c(OC)c(OC)c4)OC3=O)c(OC)nc2c1`, the growth is 99.4% in assay [1]; 98.8% in assay [2]; 98.3% in assay [3]; 94.6% in assay [4]; 93.6% in assay [5]; 103% in [6]. The growth in [7] was 89.7%; in assay [8], 102%; in [9] it was 110%.
For `Nc1c(C(=O)Nc2ccccn2)sc2nc3c(cc12)CCCCC3`, the growth in assay [1] is 24%; in assay [2], 7.16% (active); in [3], 12.3%; in assay [4] it was 33.4%; in assay [5], 31.4%; in assay [6] it was 22.2%. Also, the growth is 40.8% in [7], 48.6% in assay [8] and 73.7% in [9].
As to `COc1ccc(C2=NN(c3ccc(S(N)(=O)=O)cc3)C(c3ccc(Cl)cc3)C2)c(O)c1` (stereo not drawn), the growth was 52.7% in assay [1]; 49.9% in assay [2]; 70.1% in assay [3]; 85.3% in [4]; 27.7% in assay [5]; 75.4% in [6]. The results for the growth in assay [7], in assay [8] and in assay [9] were 52.9%, 77.2% and 74.9%, respectively.
For the compound `O=c1[nH]nc(-c2ccccc2)c2sc(NC(=S)Nc3ccc(Cl)cc3)nc12`, the growth in [1] is 89.9%; in assay [2], 74.8%; in [3], 84.1%; in assay [4], 102%; in assay [5] it was 92%; in assay [6] it was 101%. The results for the growth in assay [7], in [8] and in assay [9] were 92.6%, 92.4% and 110%, respectively.
`O=c1[nH]c(-c2cccc(F)c2)cc2cc(F)ccc12`: the growth in [1] is 16.7%; in [2], 6.64% (active); in [3] it was 12.1%; in [4], 26.6%; in assay [5] it was 16.3%; in assay [6] it was 42.2%. In addition, the growth in assay [7] was 36.4%; in assay [8], 43.3%; in assay [9] it was 61.7%.
Regarding `COc1ccc(-c2cc(-c3nnc(SCC(=O)Nc4ccc(C(C)=O)cc4)o3)c3ccccc3n2)cc1`, the growth was 23.3% in [1]; 38.9% in [2]; -5.55% (active) in assay [3]; 13.8% in assay [4]; 6.81% (active) in [5]; 5.12% (active) in assay [6]. Moreover, the growth in assay [7] was 25.8%; in [8], 4.15% (active); in assay [9], 42.7%.
Turning to `O=C1Nc2ccccc2C12C=C(c1ccccc1)Nc1c2c(-c2ccccc2)nn1-c1ccccc1` (stereo not drawn), the growth is 53.4% in assay [1]; 46.1% in [2]; 71% in assay [3]; 64.3% in [4]; 32.2% in assay [5]; 68.4% in [6]. In addition, the growth in assay [8] is 65.2%; in assay [9] it was 82.2%.
Consider `O=C(Nc1nc2ccc(C(F)(F)F)cc2s1)c1cc(Cl)ccc1O`, for which the growth is 7.56% (active) in assay [1]; -18% (active) in [2]; 16.8% in [3]; 20.5% in assay [4]; 7.15% (active) in assay [5]; -46.1% (active) in assay [6]. Also, the values for the growth in [7], in [8] and in [9] were 13.3%, 5.71% (active) and 26.6%, respectively.
For the compound `Nc1ccc(C(=O)Nc2cccc(C(=O)Nc3ccc4c(O)c(N=Nc5ccc(N=Nc6ccc(S(=O)(=O)O)cc6)cc5)c(S(=O)(=O)O)cc4c3)c2)cc1`, the growth was 102% in [1]; 97.6% in assay [2]; 85.7% in assay [3]; 107% in assay [4]; 98.2% in [5]; 107% in assay [6]. Besides, the growth is 98.6% in assay [7], 94.7% in assay [8] and 99.7% in assay [9].
Turning to `COc1cc(C2=NN(C=O)C(c3cccc(Nc4ccnc5cc(C(F)(F)F)ccc45)c3)C2)cc(OC)c1OC` (stereo not drawn), the growth is 49.2% in assay [1]; 15.3% in assay [2]; 77.7% in assay [3]; 64.2% in assay [4]; 31.7% in assay [5]; 43% in [6]. The growth was 75.4% in [7], 43.1% in [8] and 50.6% in assay [9].
For the compound `CC(=O)OCC1OC(OC2C(COC(C)=O)OC(OCCC[S-])C(OC(C)=O)C2OC(C)=O)C(OC(C)=O)C(OC(C)=O)C1OC(C)=O.[Au+].c1ccc(CN2[CH-]N(Cc3ccccc3)C(c3ccccc3)=C2c2ccccc2)cc1` (stereo not drawn), the growth was 25.6% in [1]; 15.7% in [2]; 45.5% in assay [3]; 23.2% in assay [4]; 17.7% in assay [5]; -12.6% (active) in assay [6]. In addition, the growth in [7] is 13.4%; in assay [8], 11.3%; in assay [9], 28.4%.
For the compound `S=c1ssnc1-c1cc2ccccc2o1`, the growth in assay [1] is 71.1%; in assay [2], 56.6%; in [3] it was 80.8%; in [4] it was 82%; in assay [5], 14.9%; in assay [6], 68.7%. The figures for the growth in assay [7], in [8] and in [9] were 86.6%, 60.5% and 93.2%, respectively.
In the case of `CC(C)(C#N)c1cc(F)cc(C(=O)Nc2cc(Nc3ncccc3-c3ncnc4nc[nH]c34)ccc2F)c1`, the growth is 37.8% in [1]; 10.1% in assay [2]; 78.7% in [3]; 58% in [4]; 54.2% in assay [5]; 20.3% in assay [6]. Further, the growth is 9.35% (active) in [7], -23.6% (active) in [8] and 18.5% in assay [9].
With `O=[N+]([O-])c1cccc(CN(Cc2cccc([N+](=O)[O-])c2O)c2ccccc2)c1O`, the growth was 69.4% in assay [1]; 56.1% in assay [2]; 86.1% in assay [3]; 92% in [4]; 71.1% in assay [5]; 90.5% in [6]. Also, the growth in assay [7] was 69.6%; in assay [8], 79.6%; in assay [9], 96.7%.
In the case of `Cc1cc(C)c2nc(Nc3nc(C)c(C)c(=O)[nH]3)nc(C)c2c1`, the growth in assay [1] was 7.23% (active); in assay [2], 9.28% (active); in [3], 51.3%; in [4], 22%; in assay [5], 20.9%; in assay [6] it was 2.14% (active). Moreover, the growth is -37.7% (active) in assay [7], 6.29% (active) in assay [8] and 3.48% (active) in assay [9].
`O=c1nc(-c2ccccc2)c2cc(-c3ccc(N4CCCC4)nc3)ccc2[nH]1`: the growth was 44% in assay [1]; 30.7% in assay [2]; 66.1% in assay [3]; 66.4% in assay [4]; 65.7% in [5]; 40.4% in assay [6]. Moreover, the growth in [7] was 57.2%; in assay [8], 57.2%; in [9], 82.3%.
As for `CNc1cccc2c1C(=O)c1cccc(N)c1C2=O`, the growth is 71.2% in [2]; 71.5% in [3]; 84.2% in assay [4]; 29.6% in [10]; 40.7% in [5]; 88% in assay [6]. Besides, the growth in [7] is 77.3%; in assay [8] it was 79.1%; in assay [9], 96.3%.
As to `Cn1cc(-c2ccc3c(c2)ncn3-c2ccc(CC(=O)Nc3cc(C(C)(C)C)on3)cc2)cn1`, the growth in assay [2] is 27.1%; in [3] it was -20.6% (active); in assay [4], 58.5%; in assay [10] it was 31.3%; in assay [5] it was 43.5%; in assay [6], 48.2%. For the same compound, the growth in assay [7] is 35.4%; in [8], 12.6%; in assay [9], 48.5%.
In the case of `COC(=O)c1oc2c(C(=O)/C=C/c3ccc(OC)cc3)c(OCCCN3CCCCC3)ccc2c1C`, the growth in assay [1] was 3.33% (active); in [2] it was 3.92% (active); in [3], 33.6%; in assay [4] it was 38.4%; in [5], -2.46% (active); in assay [6], -60.9% (active). Also, the growth is 40.1% in assay [7], -26.1% (active) in assay [8] and -51.4% (active) in assay [9].
